Only some compounds are listed: those with a hit (about 6.1% of all), similar ones and a draw of the others.
ERK AVP inh: inhibitors of vasopressin-stimulated ERK signaling pathway | HEK293-V1b, vasopressin-stimulated pERK AlphaScreen | Potency, µM (top dose mostly 57.5 µM), for inactives: at the top dose activity, negative = inhibition, most hits filed as inhibitors | hit rate 0.99% among 72,000 | AID 995; note: nearly all actives have a fitted effect of over 55% in size
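Overnight-seeded V1b-HEK293 cells in 1% FBS got compound, then vasopressin (25 nM final, 5 min, 37C), then lysis buffer. AlphaScreen detection of phospho-ERK; activity normalized to basal and full-stimulation controls.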
Hsp90 Hop PPI: changes Hsp90-Hop TPR2A binding signal, up or down | AlphaScreen TPR2A-His6 binding biotin-Hsp90 C-terminal peptide | hit rate 0.44% among 71,000 | AID 595 | Potency, µM (highest dose often 57 µM), without a hit: top-dose activity change, negative = inhibition; active = well fitted curve in either direction with a large enough effect; inconclusive = small, poorly fitted or top-dose-only effect, or another doubt
Bst PK mod: pyruvate kinase (B. stearothermophilus) modulation | hit rate 1.2% among 51,000 | Potency, µM | purified pyruvate kinase, luminescence ATP production; ribose 5-phosphate activator present at AC10; in the data active = potency below about 11 µM; inconclusive = mostly about 12 µM to 25 µM;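 the screen sought inhibitors and activators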;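 note: scaled between full activation by ribose 5 phosphate and full inhibition by luteolin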
FLuc inh: blocks Photinus pyralis firefly luciferase activity | purified firefly luciferase, luminescence, 8 min | Potency, µM (series often up to 57.1 µM), without a hit: at the top dose activity change, negative = inhibition, hits mostly inhibitors | hit rate 2.2% among 72,000; note: nearly all actives have a fitted effect of over 40% in size
Target sequence (P08659 whole entry, looked up): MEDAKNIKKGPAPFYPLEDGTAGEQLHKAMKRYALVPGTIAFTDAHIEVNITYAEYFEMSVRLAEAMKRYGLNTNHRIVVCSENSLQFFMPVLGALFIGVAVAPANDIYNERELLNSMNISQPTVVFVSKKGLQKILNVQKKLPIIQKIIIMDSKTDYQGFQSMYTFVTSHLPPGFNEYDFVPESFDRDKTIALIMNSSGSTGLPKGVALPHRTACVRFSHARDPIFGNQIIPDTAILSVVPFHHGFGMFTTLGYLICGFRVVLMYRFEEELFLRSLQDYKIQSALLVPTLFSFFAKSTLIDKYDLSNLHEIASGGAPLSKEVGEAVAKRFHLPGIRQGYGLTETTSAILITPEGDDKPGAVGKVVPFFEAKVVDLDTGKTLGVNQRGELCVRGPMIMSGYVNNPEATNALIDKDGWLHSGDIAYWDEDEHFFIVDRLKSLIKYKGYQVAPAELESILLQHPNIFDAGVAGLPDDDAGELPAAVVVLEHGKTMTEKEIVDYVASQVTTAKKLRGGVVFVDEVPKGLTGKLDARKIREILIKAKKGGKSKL
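Compounds were tested as concentration series (qHTS) against purified P. pyralis luciferase with luciferin and 10 uM ATP in 50 mM imidazole pH 7.2, 50 mM KCl, 7 mM MgCl2, 0.01% Tween 20, 0.05% BSA. Luminescence was read after 8 min at ambient temperature.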
Tau fil binding: tau filament binding; P10636; recombinant tau filaments, thioflavin S fluorescence, 15 h; filaments grown with octadecylsulfate alongside compound; Potency, µM (top dose mostly 57.1 µM), without a hit: top-dose activity change, negative = inhibition; hit rate 2% among 71,000; AID 596;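 note: actives lower thioflavin S fluorescence by blocking filaments or displacing dye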
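Tau 2 uM in ThS buffer dispensed; compound added; 60 uM ODS added (finals 1 uM tau, 30 uM ODS); 15 h 37 C; fluor ex450/em510.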
15-hLO inh: blocks human 15-lipoxygenase activity; P16050; purified 15hLO-1, xylenol orange hydroperoxide absorbance; Potency, µM (doses to about 57.1 µM), for the others: at the top dose activity change, negative = inhibition, actives largely listed as inhibitors; hit rate 1.4% among 74,000; AID 887; note: nearly all actives have a fitted effect of over 55% in size
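40 nM 15hLO-1 + cpd, 15 min RT; start w/ 50 uM AA (final), 6 min RT; stop/detect w/ 200 uM XO + 300 uM Fe(II) in 50 mM H2SO4, 30 min; A573/A405. Buffer 25 mM Hepes pH 7.5, 0.01% Triton X-100. No-enzyme wells as negative control.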
* = called active by the depositor; [ ] = dose if it differs, or a comment. Unless noted, calls come from the whole dose curve; as a rule, active = well fitted curve in the direction sought with a large enough effect; inconclusive = small, poorly fitted or top-dose-only effect, or another doubt; inactive = no such curve, though single readings can be large; an effect the other way counts as inactive or inconclusive. Unless noted, % is set by controls: 0 for no effect and ±100 for the full control effect; potency is the fitted concentration of half-maximal effect.

C=CCn1c(C)cc(C(=O)CSc2nc3ccccc3o2)c1C was read as ERK AVP inh -27.4%, Hsp90 Hop PPI 4.0%, Bst PK mod inactive, FLuc inh 15.8µM*, Tau fil binding 7.6% and 15-hLO inh -11.3%.
Screening Cn1c(=O)c(-c2ccc(Cl)cc2)nc2cncnc21 returned ERK AVP inh -5.5%, Hsp90 Hop PPI -4.1%, FLuc inh -0.3%[11.4 µM], Tau fil binding 0.5% and 15-hLO inh 3.7%.
Screening c1ccc(CNc2nc(-c3ccoc3)nc3ccccc23)cc1 returned ERK AVP inh -24.5%, Hsp90 Hop PPI -8.1%, FLuc inh 3.4%[2.29 µM], Tau fil binding 15.8µM* and 15-hLO inh -28.5%.
`O=C1C[C@@H](O)[C@@H](O)[C@H]2[C@@H]3C(=O)N(C[C@@H]4CCCO4)C(=O)[C@@H]3CC[C@H]12` gave ERK AVP inh 12.7%[11.5 µM], FLuc inh 1.6%[11.4 µM] and 15-hLO inh 2.0%[11.4 µM].
O=C(OCC(=O)c1ccco1)c1ccc2ncsc2c1 was read as ERK AVP inh 23.4%, Hsp90 Hop PPI -0.6%, Bst PK mod >57, FLuc inh -12.4%, Tau fil binding 1.2% and 15-hLO inh 1.4%.
Screening Cn1ccc2cc(NC(=O)Nc3cccnc3)ccc21 returned ERK AVP inh -13.0%, Hsp90 Hop PPI -9.9%, FLuc inh 15.8µM*, Tau fil binding 22.0% and 15-hLO inh 1.3%[25.6 µM].
For CCNc1ncc2nc(-c3cccs3)c(=O)n(Cc3cccs3)c2n1 the results were ERK AVP inh 2.8%, Hsp90 Hop PPI -11.5%, FLuc inh 1.6%[11.4 µM], Tau fil binding inactive and 15-hLO inh -10.9%.
For Cc1cc2ncc(-c3ccc(Cl)cc3)c(N)n2n1 the results were Hsp90 Hop PPI -3.6%, FLuc inh 12.6µM*, Tau fil binding -7.4% and 15-hLO inh 0.5%.
Screening COc1ccc2[nH]c3c(=O)n(CCCCC(=O)NCCN4CCCC4)c(=S)[nH]c3c2c1 returned ERK AVP inh -9.3%, Hsp90 Hop PPI -12.1%, FLuc inh -3.8%, Tau fil binding 150.8% and 15-hLO inh 10µM*.
`CCN(CC)c1nc2ccccc2nc1C(C#N)C(=O)NCCCOC` (stereo not given) gave ERK AVP inh -20.3%, Hsp90 Hop PPI -0.5%, Bst PK mod >57, FLuc inh 3.0%, Tau fil binding 7.94µM* and 15-hLO inh -17.9%.
`CC(=O)NC12CC3CC(C1)CC(C(=O)OCC(=O)c1ccc4c(c1)OCCO4)(C3)C2` gave ERK AVP inh -17.9%, Hsp90 Hop PPI -3.3%, Bst PK mod 4.26*, FLuc inh 3.98µM*, Tau fil binding -12.6% and 15-hLO inh 5.7%.
`COc1cc(Nc2nc(SCC#N)nc3ccccc23)cc(OC)c1OC` gave ERK AVP inh -12.3%, Hsp90 Hop PPI -8.2%, Bst PK mod >57, FLuc inh 0.4%, Tau fil binding -10.7% and 15-hLO inh 8.4%.
`CC(NC(=O)c1cc(-c2ccc(O)cc2)on1)c1ccccc1` (stereo not given) gave ERK AVP inh 0.9%, Hsp90 Hop PPI -1.6%, FLuc inh -0.8%, Tau fil binding -17.6% and 15-hLO inh -10.3%.
For CCCSc1nnc(Cn2c(=O)sc3ccccc32)n1-c1ccccc1 the results were ERK AVP inh 9.0%, Hsp90 Hop PPI -2.2%, FLuc inh -3.5%, Tau fil binding 1.4% and 15-hLO inh 0.4%.
Screening CNc1ncnc2c1ncn2[C@H]1C[C@H](OP(=O)(O)O)[C@H](COP(=O)(O)O)O1 returned ERK AVP inh 0.0%, Hsp90 Hop PPI -0.8%, FLuc inh -5.6%, Tau fil binding inconclusive and 15-hLO inh -1.0%[25.6 µM].
`Cn1cc(-c2nc3cnc(Oc4cccc(Cl)c4)nc3n(C3CC3)c2=O)c2ccccc21` gave ERK AVP inh -42.7%, Hsp90 Hop PPI inconclusive, FLuc inh 0.0%[11.4 µM], Tau fil binding 7.9% and 15-hLO inh 8.9%.
Screening N#Cc1cccc(NC(=O)N2CCCC3(CCN(S(=O)(=O)c4ccccc4)CC3)C2)c1 returned ERK AVP inh -7.4%, Hsp90 Hop PPI -18.9%, FLuc inh 1.1%[11.4 µM], Tau fil binding 201.8% and 15-hLO inh -4.0%.
C#CCCCCCCCCCCCC(=O)CC(O)COC(C)=O (stereo not given) was read as ERK AVP inh -21.1% and 15-hLO inh -4.1%.
Nc1ccc(-c2cc(N)n(-c3ccccc3)n2)cc1 was read as ERK AVP inh 11.2%, Hsp90 Hop PPI -11.2%, Bst PK mod >57, FLuc inh 0.2%, Tau fil binding inconclusive and 15-hLO inh -7.2%.
`C=CCn1c(C)cc(C(=O)CSc2nc3ccccc3c(=O)[nH]2)c1C` gave ERK AVP inh 20µM*, Hsp90 Hop PPI -3.8%, Bst PK mod inactive, FLuc inh -18.2%, Tau fil binding -9.4% and 15-hLO inh -14.0%.
COc1cc2c(cc1NC(=O)COC(=O)Cn1cnc3ccccc31)oc1ccccc12 was read as ERK AVP inh -22.3%, Hsp90 Hop PPI -7.4%, FLuc inh 15.8µM*, Tau fil binding 2.4% and 15-hLO inh 7.6%.
`CS(=O)(=O)N1CCC2(CC1)CN(c1ccccc1)C2` gave ERK AVP inh 15.1%, Hsp90 Hop PPI 3.5%, FLuc inh -0.4%[11.4 µM], Tau fil binding -20.7% and 15-hLO inh -10.7%.
`COc1ccc(S(=O)(=O)N2CCC(C(=O)Nc3cccc(Cl)c3)CC2)cc1OC` gave 15-hLO inh -12.9%.
Cc1nnc(NCc2ccco2)c2ccccc12 was read as ERK AVP inh 19.3%, Hsp90 Hop PPI 1.9%, Bst PK mod >57, FLuc inh 0.2%, Tau fil binding -5.9% and 15-hLO inh 5.5%.
Screening N#CC(C(=O)NCCc1ccccc1)c1nc2ccccc2nc1N1CCOCC1 (stereo not given) returned ERK AVP inh inconclusive, Hsp90 Hop PPI 2.1%, Bst PK mod >57, FLuc inh -1.9%, Tau fil binding 2.51µM* and 15-hLO inh -7.2%.
Cc1cc(C(=O)Nc2cnn(Cc3ccc(Cl)cc3Cl)c2)no1 was read as ERK AVP inh 18.7%, Hsp90 Hop PPI -7.2%, Bst PK mod 9.19*, FLuc inh -2.4%, Tau fil binding 100.3% and 15-hLO inh -8.8%.
C(=N\c1nc2ccccc2[nH]1)/c1cccs1 was read as ERK AVP inh 4.3%, Hsp90 Hop PPI -7.1%, FLuc inh 7.94µM*, Tau fil binding 6.9% and 15-hLO inh inconclusive.
CCN(CC)c1nc2cc(OC)ccc2cc1C#N was read as ERK AVP inh 97.6%, Hsp90 Hop PPI 25.1µM*, FLuc inh -0.5%, Tau fil binding 4.7% and 15-hLO inh -11.6%.

Assay outcomes: PubChem, National Center for Advancing Translational Sciences (NCATS)
